Assay in all cases: NCI-60 one-dose screen, 48 h (100 = growth as untreated, 0 = no growth, -100 = all killed)
Holding throughout (conditions): 10 µM unless noted

The test system of experiment [1] is NCI-H23 lung.
In experiment [2] the test system is NCI-H226 lung.
The subject of experiment [3] is NCI-H322M lung.
For experiment [4], the system named is HOP-62 NSCLC.
Experiment [5] concerns NCI-H460 lung.
Experiment [6] deals with HOP-92 NSCLC.
The subject of experiment [7] is NCI-H522 lung.
In experiment [8] the test system is A549/ATCC NSCLC.
Experiment [9] has as its system 786-0 renal.
Experiment [10] relates to COLO 205 colon.
Experiment [11] relates to DU-145 prostate.
The subject of experiment [12] is K-562 leukemia.
The test system of experiment [13] is MALME-3M melanoma.
Experiment [14] deals with MDA-MB-231 breast.
The subject of experiment [15] is RXF 393 renal.
Experiment [16] concerns SF-268 CNS.
For experiment [17], the system named is SF-295 CNS.
Experiment [18] has as its system SF-539 CNS.
In experiment [19] the test system is UACC-257 melanoma.
Experiment [20] has as its system M14 melanoma.

Structures are written as SMILES. About 83,000 compounds went through this panel and 20% of them were active in at least one assay; those are over-represented in the sample as a whole.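 Percent growth is the endpoint: 0 to 100 indicates growth inhibition (40 means 60% inhibition), 0 means no net growth, and negative values indicate cell death.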 Values without a mark were called inactive. Active and inactive are the calls of the source. Rule for the calls: active = growth percent below 10; inactive = the rest.

In the case of `CCCCCCCCCCCCCCCCCCOc1ccc(CC(=O)OCC[N+](C)(C)C)cc1`, the growth in experiment [1] is 93.3%; in experiment [2] it was 95.1%; in [3] it was 103%; in [4] it was 108%; in experiment [5], 100%; in experiment [6] it was 103%. In addition, the growth in experiment [7] was 95.7%; in [8], 94.6%; in experiment [9], 93%; in [10], 115%; in experiment [11] it was 99.9%; in [12], 47.7%. For the same molecule, the growth in [13] is 113%; in [14] it was 110%; in experiment [15], 90.1%; in experiment [16] it was 104%; in experiment [17], 97.6%; in experiment [18], 97.9%. The growth in experiment [19] is 108%; in experiment [20] it was 91.5%.

`COc1cccc2c(=O)c3c(sc12)c(NCCCN)nc1ccccc13`: the growth was 59.7% in [1]; 63.4% in [2]; 64.4% in experiment [3]; 53.2% in experiment [4]; -30.1% (active) in experiment [5]; 45.7% in [6]. Besides, the growth is 56.5% in experiment [7]; 36.3% in [8]; 68.2% in experiment [9]; -24.6% (active) in experiment [10]; 33.1% in [11]; -7.71% (active) in [12]. Also, the growth in experiment [13] is 90.9%; in [14], 10.3%; in experiment [15], 61%; in experiment [16], 61.4%; in experiment [17] it was 72.8%; in [18] it was 56.1%. The growth is 94.1% in experiment [19] and 33.9% in experiment [20].

For the molecule `CCc1ccc(Oc2c(-c3ccc(OCc4ccc(Cl)cc4)cc3O)nn(C)c2C(F)(F)F)cc1`, the growth in [1] is -14.2% (active); in experiment [2], 6.86% (active); in experiment [3] it was 13.6%; in [4], -35.2% (active); in experiment [5] it was -20% (active); in [6], -25.3% (active). The growth was -33.5% (active) in [7]; 3.73% (active) in experiment [8]; -37% (active) in experiment [9]; -75.2% (active) in [10]; 15% in experiment [11]; 2.43% (active) in experiment [12]. The growth was -27.6% (active) in experiment [13]; -55.7% (active) in [14]; -43.3% (active) in experiment [15]; 12.6% in experiment [16]; -11.1% (active) in [17]; 2.68% (active) in experiment [18]. Moreover, the growth was -18.3% (active) in experiment [19] and 1% (active) in [20].

In the case of `COc1cc(Nc2cn[nH]c2-c2ccc(Cl)cc2)cc(OC)c1OC`, the growth in [1] is 6.84% (active); in experiment [2], 65.2%; in experiment [3], 79.7%; in [4], 36.7%; in experiment [5], 33.2%; in experiment [6] it was 50.7%. The growth in experiment [7] was 21.7%; in experiment [8], 51%; in [9] it was 53.5%; in [10], 37.6%; in experiment [11], 108%; in experiment [12], 36.4%. Also, the growth in experiment [13] is 38.1%; in experiment [14] it was 49.4%; in [15] it was 51.5%; in experiment [16], 77%; in experiment [17], 66.4%; in experiment [18], 43.4%. The growth is 71.3% in [19] and 8.84% (active) in experiment [20].

Regarding `CC([C@H]1CCC2C3CCC4C[C@@H](NC=O)CC[C@]4(C)C3CC[C@@]21C)N(C)C` (stereo not given in full), the growth is 30.2% in [1]; 43.2% in experiment [2]; -4.46% (active) in experiment [3]; -55.5% (active) in experiment [4]; -59.3% (active) in experiment [5]; 0.955% (active) in [6]. Also, the growth in [7] was 56.5%; in experiment [8], 15.9%; in [9] it was -88.4% (active); in experiment [10], -83.4% (active); in experiment [11] it was 34.1%; in experiment [12], -39.8% (active). The growth in experiment [13] was -57.6% (active); in experiment [14], -13.9% (active); in [15] it was -51.2% (active); in [16], -70% (active); in [17], -38.8% (active); in experiment [18], -78.4% (active). In addition, the values for the growth in experiment [19] and in experiment [20] were -48.3% (active) and -48.8% (active), respectively.

In the case of `NC(=O)C1(Nc2ccc(Br)cc2)CCCC1`, the growth was 97.5% in [1]; 98.9% in experiment [2]; 107% in experiment [3]; 103% in experiment [4]; 110% in [5]; 110% in experiment [6]. The growth in experiment [7] was 92.9%; in [8], 103%; in experiment [9], 102%; in experiment [10] it was 104%; in experiment [11], 119%; in [12], 116%. In addition, the growth in [13] is 108%; in experiment [14], 101%; in experiment [15] it was 115%; in experiment [16], 106%; in experiment [17], 106%; in experiment [18], 89.8%. Besides, the growth was 101% in [19] and 97.1% in experiment [20].

`Cc1cc(N2CCCC2)nc(N(CCCNc2ccnc3cc(Cl)ccc23)Cc2ccccn2)n1`: the growth in [1] was 59%; in experiment [2], 79.8%; in experiment [3], 57.1%; in experiment [4], 55.6%; in experiment [5], 35.6%; in [6], 17.4%. Further, the growth is 47.3% in [7]; 62% in [8]; 53.3% in experiment [9]; 39.1% in [10]; 62.7% in experiment [11]; 11.3% in experiment [12]. Besides, the growth is 39.4% in [13]; 45.2% in [14]; 25.8% in experiment [15]; 62.5% in [16]; 66% in experiment [17]; 9.89% (active) in experiment [18]. Further, the growth in experiment [19] is 49.4%; in experiment [20] it was -15.9% (active).

For `O=c1c2cc(F)ccc2sc2c(NCCCNCCO)nc3ccc(F)cc3c12`, the growth in experiment [1] was 82.5%; in [2], 84.8%; in experiment [3] it was 79.4%; in [4] it was 71.5%; in experiment [5], -32.8% (active); in experiment [6] it was 4.67% (active). Also, the growth in experiment [7] is 60.9%; in experiment [8], 64.7%; in experiment [9], 64.1%; in experiment [10], 23.3%; in experiment [11], 37.4%; in experiment [12], -33.5% (active). Moreover, the growth in [13] was 85.5%; in experiment [14], -7.79% (active); in experiment [15], 63%; in experiment [16], 51.8%; in experiment [17], 98.6%; in [18] it was 63.9%. For the same molecule, the growth in [19] was 94%; in experiment [20], 8.53% (active).

With `c1cc(-c2nnc(SSc3ncnc4nc[nH]c34)o2)ccn1`, the growth in experiment [1] is 43%; in experiment [2] it was 53.5%; in experiment [3], 55.9%; in [4], 52.4%; in experiment [5], 48.4%; in [6], 52.9%. In addition, the growth in [7] is 6.68% (active); in experiment [8], 92.5%; in experiment [9], 13.8%; in experiment [10], 67.7%; in [11], 41.5%; in [12], 17%. The growth in experiment [13] was 103%; in [14], 20.6%; in experiment [15] it was 61.8%; in experiment [16] it was 35%; in [17], 21.9%; in [18], 15.4%. Moreover, the growth was 51.9% in [19] and 7.94% (active) in [20].

As to `COc1ccc2c(c1)c(-c1nn3cc(-c4cccs4)nc3s1)cn2C`, the growth was 82.5% in experiment [1]; 78.9% in experiment [2]; 55.8% in experiment [3]; 85.6% in experiment [4]; 68.7% in [5]; 44.7% in experiment [6]. The growth in [7] is 63%; in experiment [8] it was 81.1%; in [9] it was 97.5%; in [10], 64.5%; in experiment [11], 89.7%; in experiment [12], 51%. Moreover, the growth was 72.1% in experiment [13]; 54.1% in experiment [14]; 96.3% in experiment [15]; 80.3% in experiment [16]; 66.9% in [17]; 81.3% in experiment [18]. For the same molecule, the results for the growth in experiment [19] and in experiment [20] were 105% and 71.6%, respectively.

For `Cc1nc2nc(SCC(=O)O)[nH]c2c(=O)[nH]1`, the growth in experiment [1] is 98.8%; in experiment [2], 101%; in experiment [3], 105%; in experiment [4], 96.7%; in [5], 104%; in experiment [6], 95.3%. Besides, the growth was 78.6% in experiment [7]; 86.6% in experiment [8]; 104% in experiment [9]; 109% in experiment [10]; 113% in experiment [11]; 94.9% in experiment [12]. The growth is 112% in experiment [13]; 110% in experiment [14]; 109% in experiment [15]; 108% in [16]; 97.9% in experiment [17]; 97.6% in experiment [18]. Moreover, the growth in experiment [19] was 96.7%; in experiment [20] it was 102%.

On to `CNC(=O)c1[nH]cc(-c2ccccc2)c1-c1cc(OC)c2c(c1OC)OCO2`, for which the growth in experiment [1] is 104%; in experiment [2], 94.6%; in experiment [3], 103%; in experiment [4], 94.5%; in [5] it was 108%; in experiment [6], 96.7%. The growth in [7] was 87.9%; in experiment [8] it was 96.7%; in [9], 94.8%; in [10] it was 102%; in experiment [11] it was 106%; in experiment [12], 98.7%. The growth was 105% in [13]; 96.2% in experiment [14]; 94.1% in experiment [15]; 93.6% in [16]; 106% in experiment [17]; 102% in experiment [18]. Besides, the growth in experiment [19] is 101%; in [20] it was 98.3%.

Turning to `CCn1cnc2c1c(=O)[nH]c(=O)n2CC1CCC(CNS(=O)(=O)c2ccc(OC3CCOCC3)c(F)c2)CC1` (stereo not given), the growth in experiment [1] is 57.5%; in experiment [2], 55.7%; in experiment [3], 66.7%; in experiment [4], 36.5%; in experiment [5] it was 72.6%; in experiment [6], 31%. The growth in [7] is 39.4%; in [8], 54.9%; in experiment [9] it was 47.4%; in [10] it was 45.3%; in [11], 76.8%; in [12], 39.2%. In addition, the growth in experiment [13] was 58.2%; in experiment [14], 47.8%; in experiment [15] it was 53.1%; in experiment [16], 82.8%; in experiment [17], 58.5%; in experiment [18], 54.7%. Besides, the growth in experiment [19] is 59.8%; in [20], 48.5%.

Source of the values: PubChem BioAssay (NCI).
